About 310 (2.8%) of roughly 11,000 compounds were called active. Cut-off read from the data, not from the text of the source: active = activity change below about -85%; inactive = the rest. Many of the other results were omitted from the sample, so actives are more common in it than they were.

The subject of the experiment is intestinal alkaline phosphatase [Mus musculus]. The experiment can be described thus: activators of mouse IAP, confirmation, biochemical, luminescence, single concentration (AID 434970). The conditions noted are these: purified mouse IAP, CDP-Star luminescence, 30 min, at 10 µM; activation factor: measured here: IAP activation factor, stronger effect = higher value; activity change, negative = activation: stronger effect = lower value.
Turning to `Clc1ccc(C(c2ccc(Cl)cc2)n2cc[n+](CC(OCc3ccc(Cl)cc3Cl)c3ccc(Cl)cc3Cl)c2)cc1` (stereo not given), the activation factor came to 31 and the activity change, negative = activation was -3000% (active).

For `CCOP(=O)(C(NC(=O)c1ccccc1Cl)=C(Cl)Cl)c1ccccc1` (stereo not given), the activation factor amounted to 1.07 and the activity change, negative = activation is -6.55% (inactive).

Regarding `COc1ccc(P2(=O)Nc3ccccc3N2)cc1`, the activation factor amounted to 0.951 and the activity change, negative = activation was 4.95% (inactive).

Turning to `Cc1cc(C)cc(NC(=S)NC2CC3CCCC(C2)N3Cc2cccs2)c1` (stereo not given), the activation factor came out at 2.5 and the activity change, negative = activation is -150% (active).

On to `CCc1ccc(N2C(=O)NC(=O)C(Cc3ccc(OC)cc3OC)C2=O)cc1` (stereo not given), for which the activation factor came to 1.06 and the activity change, negative = activation was -5.6% (inactive).

Take `CCOc1ccc2nc(N3CCC(C(=O)N4CCC5(CC4)OCCO5)CC3)sc2c1`: the activation factor worked out at 0.97 and the activity change, negative = activation is 3% (inactive).

`CN1CCN(Cc2cc(C(C)(C)C)c(O)c(C(C)(C)C)c2)CC1`: the activation factor was 0.944 and the activity change, negative = activation is 5.6% (inactive).

Take `CCOC(=O)c1c(-n2c(C)cc(C=C3C(=O)NC(=S)NC3=O)c2C)sc2c1CCCC2`: the activation factor is 0.649 and the activity change, negative = activation is 35.1% (inactive).

In the case of `Cc1ccc(CN2C3CCCC2CC(NC(=O)Nc2cccc(F)c2)C3)cc1` (stereo not given), the activation factor came to 4.48 and the activity change, negative = activation is -348% (active).

`COc1ccc(-n2c(=O)[nH]c3ccccc3c2=O)c(OC)c1`: the activation factor is 1.08 and the activity change, negative = activation was -7.55% (inactive).

For the compound `O=C(Cc1ccccc1)Oc1ccccc1N1C(=O)CCC1=O`, the activation factor was 1.07 and the activity change, negative = activation was -7.1% (inactive).

For `O=[N+]([O-])c1cc(S(=O)(=O)c2ccc(O)c([N+](=O)[O-])c2)ccc1O`, the activation factor was found to be 0.471 and the activity change, negative = activation was 52.9% (inactive).

`Cc1cc(NC(=O)COC(=O)c2c(C)nn(Cc3ccccc3)c2Cl)no1`: the activation factor amounted to 0.971 and the activity change, negative = activation was 2.9% (inactive).

In the case of `CC1(C)CSC(Nc2ccc(F)c(Cl)c2)=N1`, the activation factor came to 0.924 and the activity change, negative = activation was 7.6% (inactive).

On to `Cc1nc2cc(F)ccc2n1C1CCN(Cc2nnnn2CCc2ccccc2)CC1`, for which the activation factor came to 1.13 and the activity change, negative = activation was -13.2% (inactive).

Consider `Cc1ccc(CN2C3CCCC2CC(NC(=S)NCc2ccccc2)C3)cc1` (stereo not given), for which the activation factor was 2.88 and the activity change, negative = activation is -188% (active).

With `CSc1ccc(C(=O)C(C)(C)N2CCOCC2)cc1`, the activation factor stood at 0.965 and the activity change, negative = activation is 3.5% (inactive).

`CCOC(=O)c1ccc(N2C(=O)CC(N3CC=C(c4ccc(F)cc4)CC3)C2=O)cc1` (stereo not given): the activation factor worked out at 0.996 and the activity change, negative = activation was 0.45% (inactive).

`CC(CO)(CO)N=Cc1c(O)n(-c2cccc3ccccc23)c(=O)[nH]c1=O`: the activation factor worked out at 1.12 and the activity change, negative = activation is -12.2% (inactive).

Take `O=C(Cn1cnc2ccccc2c1=O)NCCC(=O)N1CCC2(CC1)OCCO2`: the activation factor was 1.09 and the activity change, negative = activation is -9.25% (inactive).

These data come from PubChem BioAssay AID434970 (Sanford-Burnham Center for Chemical Genomics, 2010).
